Here are results for 9 compounds from ChEMBL document CHEMBL1961873, “Compounds: GSK PKIS; Assays: Nanosyn kinase panel” (2012).

The target of assay [1] is T1, Ephrin type-B receptor 2 (Homo sapiens) (UniProt P29323).
T1 sequence (whole entry): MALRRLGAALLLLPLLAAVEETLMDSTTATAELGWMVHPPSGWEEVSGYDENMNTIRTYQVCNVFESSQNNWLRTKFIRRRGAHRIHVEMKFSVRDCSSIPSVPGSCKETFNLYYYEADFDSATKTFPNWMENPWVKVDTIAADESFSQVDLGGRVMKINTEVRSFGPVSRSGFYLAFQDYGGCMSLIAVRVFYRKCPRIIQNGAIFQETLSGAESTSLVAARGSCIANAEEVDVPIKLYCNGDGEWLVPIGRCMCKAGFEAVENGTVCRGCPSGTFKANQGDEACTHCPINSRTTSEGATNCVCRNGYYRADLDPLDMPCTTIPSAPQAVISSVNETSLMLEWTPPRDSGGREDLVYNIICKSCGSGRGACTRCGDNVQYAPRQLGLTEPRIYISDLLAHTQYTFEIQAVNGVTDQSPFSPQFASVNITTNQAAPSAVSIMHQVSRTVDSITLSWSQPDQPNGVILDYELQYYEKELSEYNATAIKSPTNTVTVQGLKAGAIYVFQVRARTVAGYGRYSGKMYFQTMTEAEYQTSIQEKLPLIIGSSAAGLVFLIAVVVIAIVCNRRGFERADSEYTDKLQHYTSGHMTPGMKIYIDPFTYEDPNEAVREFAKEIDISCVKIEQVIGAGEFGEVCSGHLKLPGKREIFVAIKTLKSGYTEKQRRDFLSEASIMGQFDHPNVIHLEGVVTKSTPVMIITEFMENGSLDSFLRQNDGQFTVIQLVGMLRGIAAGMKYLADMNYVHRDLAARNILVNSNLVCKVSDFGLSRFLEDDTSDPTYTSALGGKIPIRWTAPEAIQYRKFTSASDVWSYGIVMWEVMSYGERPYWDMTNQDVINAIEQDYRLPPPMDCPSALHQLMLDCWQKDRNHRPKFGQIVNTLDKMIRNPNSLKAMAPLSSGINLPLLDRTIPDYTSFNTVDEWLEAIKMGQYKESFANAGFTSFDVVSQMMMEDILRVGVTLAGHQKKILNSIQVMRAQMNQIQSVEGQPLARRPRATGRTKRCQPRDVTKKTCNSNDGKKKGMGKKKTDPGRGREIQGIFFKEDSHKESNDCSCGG
The settings on record: at 1 µM.

The target in assay [2] is T2, Ephrin type-B receptor 3 (Homo sapiens) (UniProt P54753).
T2 sequence (whole entry): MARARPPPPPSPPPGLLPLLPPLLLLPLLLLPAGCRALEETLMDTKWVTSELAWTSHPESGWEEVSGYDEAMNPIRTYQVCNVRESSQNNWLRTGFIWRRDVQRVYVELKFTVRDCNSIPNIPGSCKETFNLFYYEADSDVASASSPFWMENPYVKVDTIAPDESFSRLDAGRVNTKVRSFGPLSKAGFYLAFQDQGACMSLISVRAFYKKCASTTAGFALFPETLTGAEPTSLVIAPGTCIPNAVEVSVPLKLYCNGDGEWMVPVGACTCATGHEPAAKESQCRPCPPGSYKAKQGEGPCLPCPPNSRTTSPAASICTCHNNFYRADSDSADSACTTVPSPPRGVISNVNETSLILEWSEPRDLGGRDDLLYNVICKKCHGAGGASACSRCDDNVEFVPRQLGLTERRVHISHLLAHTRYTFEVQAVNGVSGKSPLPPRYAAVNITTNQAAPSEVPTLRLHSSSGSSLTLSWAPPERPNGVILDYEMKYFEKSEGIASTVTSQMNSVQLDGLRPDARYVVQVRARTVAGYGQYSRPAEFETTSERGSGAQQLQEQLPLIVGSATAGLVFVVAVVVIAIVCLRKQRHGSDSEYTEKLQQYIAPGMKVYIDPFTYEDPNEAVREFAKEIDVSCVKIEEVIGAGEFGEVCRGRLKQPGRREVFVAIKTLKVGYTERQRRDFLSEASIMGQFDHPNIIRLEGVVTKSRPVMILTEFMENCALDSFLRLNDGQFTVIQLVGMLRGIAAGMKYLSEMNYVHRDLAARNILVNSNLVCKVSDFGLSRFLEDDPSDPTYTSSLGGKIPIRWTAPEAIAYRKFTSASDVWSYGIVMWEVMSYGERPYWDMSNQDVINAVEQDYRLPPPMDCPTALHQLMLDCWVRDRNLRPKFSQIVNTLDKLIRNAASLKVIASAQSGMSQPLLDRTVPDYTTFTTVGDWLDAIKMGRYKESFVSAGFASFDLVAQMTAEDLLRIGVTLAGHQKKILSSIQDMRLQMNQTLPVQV
The conditions noted are these: at 0.1 µM.

Assay [3] deals with T2, Ephrin type-B receptor 3 (Homo sapiens). The conditions noted are these: at 1 µM.
The target of assay [4] is T3, Ephrin type-B receptor 4 (Homo sapiens) (UniProt P54760).
T3 sequence (whole entry): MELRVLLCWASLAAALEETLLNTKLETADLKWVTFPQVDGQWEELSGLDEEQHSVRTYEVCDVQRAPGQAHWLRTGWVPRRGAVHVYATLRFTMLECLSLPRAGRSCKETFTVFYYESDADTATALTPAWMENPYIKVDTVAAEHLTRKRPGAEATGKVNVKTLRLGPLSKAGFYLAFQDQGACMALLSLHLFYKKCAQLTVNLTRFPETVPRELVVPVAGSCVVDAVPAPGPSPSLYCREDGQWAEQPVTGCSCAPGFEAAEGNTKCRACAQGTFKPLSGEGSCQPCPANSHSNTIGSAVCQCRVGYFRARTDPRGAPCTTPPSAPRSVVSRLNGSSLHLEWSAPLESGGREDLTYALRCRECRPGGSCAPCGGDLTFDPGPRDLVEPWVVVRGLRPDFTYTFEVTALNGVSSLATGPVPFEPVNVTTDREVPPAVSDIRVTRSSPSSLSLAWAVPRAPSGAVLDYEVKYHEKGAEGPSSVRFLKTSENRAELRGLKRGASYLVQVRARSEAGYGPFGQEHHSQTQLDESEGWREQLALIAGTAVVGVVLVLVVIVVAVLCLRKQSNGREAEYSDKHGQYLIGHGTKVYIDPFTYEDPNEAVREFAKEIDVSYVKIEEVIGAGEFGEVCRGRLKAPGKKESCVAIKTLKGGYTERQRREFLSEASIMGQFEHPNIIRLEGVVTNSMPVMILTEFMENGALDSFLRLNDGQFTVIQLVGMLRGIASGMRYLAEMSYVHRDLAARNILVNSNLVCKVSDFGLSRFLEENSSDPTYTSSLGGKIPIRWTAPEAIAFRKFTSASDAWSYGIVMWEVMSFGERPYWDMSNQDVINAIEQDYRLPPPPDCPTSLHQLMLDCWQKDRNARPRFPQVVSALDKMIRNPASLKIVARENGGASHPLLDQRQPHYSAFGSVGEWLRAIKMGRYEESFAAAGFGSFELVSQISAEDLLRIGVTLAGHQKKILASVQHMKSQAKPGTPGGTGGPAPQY
The settings on record: at 0.1 µM.

Assay [5] addresses T3, Ephrin type-B receptor 4 (Homo sapiens). The settings on record: at 1 µM.
In assay [6] the target is Receptor tyrosine-protein kinase erbB-2 (Homo sapiens) (UniProt P04626). The settings on record: at 0.1 µM.
Chain of Receptor tyrosine-protein kinase erbB-2 (Homo sapiens) (P04626 whole entry): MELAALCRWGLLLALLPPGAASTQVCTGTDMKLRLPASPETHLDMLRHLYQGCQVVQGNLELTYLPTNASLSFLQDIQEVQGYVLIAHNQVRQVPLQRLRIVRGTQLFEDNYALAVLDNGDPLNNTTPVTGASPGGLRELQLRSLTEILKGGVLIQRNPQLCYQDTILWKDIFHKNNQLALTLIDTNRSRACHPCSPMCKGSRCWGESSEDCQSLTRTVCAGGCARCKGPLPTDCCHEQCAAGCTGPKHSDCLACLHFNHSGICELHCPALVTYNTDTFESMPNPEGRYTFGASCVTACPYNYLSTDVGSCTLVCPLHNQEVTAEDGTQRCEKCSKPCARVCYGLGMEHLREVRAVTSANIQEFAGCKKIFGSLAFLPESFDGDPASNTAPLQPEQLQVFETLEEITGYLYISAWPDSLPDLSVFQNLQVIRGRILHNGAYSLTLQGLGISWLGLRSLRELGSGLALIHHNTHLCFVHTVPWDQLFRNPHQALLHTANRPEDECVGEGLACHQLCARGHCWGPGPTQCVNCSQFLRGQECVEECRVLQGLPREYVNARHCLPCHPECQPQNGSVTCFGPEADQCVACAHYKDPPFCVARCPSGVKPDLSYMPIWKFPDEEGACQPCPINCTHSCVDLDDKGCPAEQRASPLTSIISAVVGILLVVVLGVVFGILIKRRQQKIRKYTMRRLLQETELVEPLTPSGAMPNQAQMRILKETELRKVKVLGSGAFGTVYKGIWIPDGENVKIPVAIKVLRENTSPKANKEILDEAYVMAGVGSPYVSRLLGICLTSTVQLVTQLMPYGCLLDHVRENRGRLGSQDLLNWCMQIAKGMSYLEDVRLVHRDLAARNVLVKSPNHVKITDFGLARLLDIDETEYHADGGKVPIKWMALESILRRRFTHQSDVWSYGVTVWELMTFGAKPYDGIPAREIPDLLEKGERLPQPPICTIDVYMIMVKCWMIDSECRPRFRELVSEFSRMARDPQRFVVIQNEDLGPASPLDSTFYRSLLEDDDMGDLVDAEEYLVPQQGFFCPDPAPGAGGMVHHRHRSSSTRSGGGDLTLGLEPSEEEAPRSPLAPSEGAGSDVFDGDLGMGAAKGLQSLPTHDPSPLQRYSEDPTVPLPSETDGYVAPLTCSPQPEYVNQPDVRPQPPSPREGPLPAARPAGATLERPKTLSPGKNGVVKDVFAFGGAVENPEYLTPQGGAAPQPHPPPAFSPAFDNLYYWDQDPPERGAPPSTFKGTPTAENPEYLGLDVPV
Assay [7] shares this target. The settings on record: at 1 µM.
Assay [8] has as its target Receptor tyrosine-protein kinase erbB-4 (Homo sapiens) (UniProt Q15303). The settings on record: at 0.1 µM.
Assay [9] deals with Tyrosine-protein kinase Fer (Homo sapiens) (UniProt P16591). The conditions noted are these: at 0.1 µM.
Chain of Tyrosine-protein kinase Fer (Homo sapiens) (P16591 whole entry, looked up): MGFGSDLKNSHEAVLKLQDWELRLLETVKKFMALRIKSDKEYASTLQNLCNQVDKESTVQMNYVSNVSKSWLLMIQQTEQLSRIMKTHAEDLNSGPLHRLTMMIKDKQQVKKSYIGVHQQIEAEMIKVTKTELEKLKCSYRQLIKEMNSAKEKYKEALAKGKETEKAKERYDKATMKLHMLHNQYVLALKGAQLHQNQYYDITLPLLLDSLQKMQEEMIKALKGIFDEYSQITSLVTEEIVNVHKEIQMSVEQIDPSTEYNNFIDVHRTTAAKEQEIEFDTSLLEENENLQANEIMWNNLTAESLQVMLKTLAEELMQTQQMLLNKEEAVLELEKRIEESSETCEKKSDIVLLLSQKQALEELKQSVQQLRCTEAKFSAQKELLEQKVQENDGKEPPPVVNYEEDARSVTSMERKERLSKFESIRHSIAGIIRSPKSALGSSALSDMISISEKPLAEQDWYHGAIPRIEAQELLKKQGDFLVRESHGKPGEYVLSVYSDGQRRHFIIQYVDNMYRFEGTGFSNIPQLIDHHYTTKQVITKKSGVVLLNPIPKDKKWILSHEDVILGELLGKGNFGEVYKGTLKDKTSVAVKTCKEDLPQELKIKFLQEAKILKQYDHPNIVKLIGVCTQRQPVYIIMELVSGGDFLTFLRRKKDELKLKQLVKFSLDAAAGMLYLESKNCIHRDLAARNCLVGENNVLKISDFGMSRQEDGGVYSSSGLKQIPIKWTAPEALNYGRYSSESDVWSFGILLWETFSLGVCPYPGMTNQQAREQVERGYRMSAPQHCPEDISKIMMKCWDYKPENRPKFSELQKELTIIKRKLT
Assay [10] deals with Receptor tyrosine-protein kinase erbB-4 (Homo sapiens) (UniProt Q15303). The conditions noted are these: at 1 µM.
Chain of Receptor tyrosine-protein kinase erbB-4 (Homo sapiens) (Q15303 whole entry): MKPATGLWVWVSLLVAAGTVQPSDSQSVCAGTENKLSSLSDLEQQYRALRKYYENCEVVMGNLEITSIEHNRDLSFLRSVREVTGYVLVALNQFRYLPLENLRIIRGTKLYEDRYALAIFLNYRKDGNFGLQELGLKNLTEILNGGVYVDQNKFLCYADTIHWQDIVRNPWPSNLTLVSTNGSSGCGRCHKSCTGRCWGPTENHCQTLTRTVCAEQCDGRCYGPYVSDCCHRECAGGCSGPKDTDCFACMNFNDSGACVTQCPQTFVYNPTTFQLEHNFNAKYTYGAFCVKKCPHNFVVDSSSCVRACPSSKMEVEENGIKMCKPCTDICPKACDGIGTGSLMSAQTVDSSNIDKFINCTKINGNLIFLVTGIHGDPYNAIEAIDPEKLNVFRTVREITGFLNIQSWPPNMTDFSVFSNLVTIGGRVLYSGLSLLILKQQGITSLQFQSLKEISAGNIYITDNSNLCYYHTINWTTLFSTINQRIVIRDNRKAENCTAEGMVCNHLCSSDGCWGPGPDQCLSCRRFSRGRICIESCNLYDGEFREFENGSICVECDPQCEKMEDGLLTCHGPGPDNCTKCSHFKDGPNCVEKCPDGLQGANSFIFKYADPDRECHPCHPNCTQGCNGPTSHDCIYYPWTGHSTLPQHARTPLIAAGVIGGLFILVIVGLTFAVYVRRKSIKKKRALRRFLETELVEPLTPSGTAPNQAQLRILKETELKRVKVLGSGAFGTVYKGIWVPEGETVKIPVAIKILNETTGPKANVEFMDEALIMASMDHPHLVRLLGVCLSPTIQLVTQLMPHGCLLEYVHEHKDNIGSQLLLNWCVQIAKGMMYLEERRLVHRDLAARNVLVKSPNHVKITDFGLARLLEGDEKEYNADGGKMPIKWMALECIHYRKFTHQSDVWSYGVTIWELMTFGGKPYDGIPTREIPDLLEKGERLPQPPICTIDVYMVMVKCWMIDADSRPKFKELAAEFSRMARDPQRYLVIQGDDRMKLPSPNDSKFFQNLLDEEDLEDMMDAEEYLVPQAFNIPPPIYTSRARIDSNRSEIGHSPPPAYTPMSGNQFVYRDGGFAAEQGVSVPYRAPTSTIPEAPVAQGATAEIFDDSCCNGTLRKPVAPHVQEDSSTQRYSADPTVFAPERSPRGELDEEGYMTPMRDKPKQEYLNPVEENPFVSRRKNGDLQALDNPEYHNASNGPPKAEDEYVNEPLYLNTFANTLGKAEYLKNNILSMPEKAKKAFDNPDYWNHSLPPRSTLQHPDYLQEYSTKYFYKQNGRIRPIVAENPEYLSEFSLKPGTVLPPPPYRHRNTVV

Take `NS(=O)(=O)c1ccc(N/N=C2\C(=O)Nc3ccc(Cl)cc32)cc1`: the inhibition in [1] amounted to 6.46%; in assay [2] it was 3.51%; in [3], 2.43%; in [4] it was 1.05%; in [5], 2.86%; in assay [6], 2.29%. Further, the inhibition in assay [7] is 4.3%; in assay [8], 4.78%; in assay [9], 2.95%.

With `CCn1c(-c2nonc2N)nc2ccc(F)cc21`, the inhibition in assay [1] was found to be 12.6%; in [2], 6.48%; in [3], 4.6%; in [4] it was 1.64%; in assay [5], 1.12%; in assay [6], 5.65%. The inhibition stood at 14% in [7], 20.6% in assay [8], 20.7% in assay [10] and 3.01% in [9].

For `NC(=O)c1cccc(Nc2nccc(Nc3cccc(F)c3)n2)c1`, the inhibition is 18.1% in [1]; 2.13% in assay [2]; 2.83% in [3]; -0.22% in [4]; 5.23% in [5]; 0.04% in assay [6]. Also, the inhibition in [7] is 3.14%; in assay [8], 5.37%; in assay [10], 13.2%; in assay [9], -2.66%.

Turning to `Cc1ccc2c(-c3ccnc(Nc4ccc5c(c4)OCCO5)n3)c(-c3ccc(C(F)(F)F)cc3)nn2n1`, the inhibition in assay [1] was 1.37%; in assay [2], -0.21%; in [3], 2.22%; in [4], -1.12%; in assay [5] it was 1.46%; in assay [6], 2.13%. Further, the inhibition came out at 4.1% in assay [7], 3.46% in assay [8], 16.3% in [10] and 0.5% in assay [9].

Turning to `COc1ccc(-c2nn3ncccc3c2-c2ccnc(Nc3cccc(C(F)(F)F)c3)n2)cc1`, the inhibition in [1] was 6.69%; in [2], 3.95%; in assay [3], 4.5%; in [4] it was 0.66%; in assay [5], 5.01%; in [6], 3.15%. In addition, the inhibition was determined as 9.69% in assay [7], 25.8% in assay [8], 83.1% in [10] and 0.8% in assay [9].

As for `COC(=O)c1cncc(/C=C/c2c(C)cc(O)cc2C)c1`, the inhibition in [1] worked out at 56.4%; in assay [2], 6.09%; in [3], 11.8%; in assay [4] it was 6.99%; in [5] it was 38.7%; in [6] it was 1.31%. Moreover, the inhibition in assay [7] turned out to be 2.82%; in assay [8], 7.72%; in [10], 10%; in assay [9], 2.19%.

With `Nc1nccc(-c2c(-c3ccc(F)cc3)ncn2CCCN2CCOCC2)n1`, the inhibition in [1] worked out at 7.41%; in assay [2] it was 5.73%; in [3] it was 3.41%; in [4], 2.19%; in assay [5] it was 3.04%; in [6] it was 4.07%. The inhibition in assay [7] stood at 6.08%; in [8], 12.4%; in [10], 31.7%; in [9], 2.69%.

For `Nc1nccc(C#Cc2cncnc2Nc2ccc(OCc3cccc(F)c3)c(Cl)c2)n1`, the inhibition in [1] was 7.89%; in assay [2] it was 5.26%; in [3], 4.02%; in assay [4], 1.01%; in assay [5] it was 2.68%; in [6] it was -1.45%. In addition, the inhibition in [7] is -8.09%; in [8], 14.2%; in assay [10] it was 24.8%; in [9], 2.1%.

As for `O=C1Nc2ccccc2/C1=C/Nc1ccc2[nH]c(=O)[nH]c2c1`, the inhibition in assay [1] was 20.6%; in assay [2], 6.46%; in assay [3] it was 5.55%; in assay [4] it was 5.44%; in [5] it was 5.98%; in [6] it was 3.93%. The inhibition in [7] is 2.8%; in assay [8], 9.76%; in assay [10] it was 15.3%; in assay [9], 3.27%.
